22 molecules from PubChem BioAssay can be followed below.

Calls of active or inactive are those of the source. How the calls were made is not given here.

For the assay, the target named is Lethal factor (Bacillus anthracis) (UniProt P15917). The experiment in a line: Bacillus anthracis lethal factor inhibition, microsphere flow cytometry protease assay, validation at 10 µM (AID 588461). To be noted: multiplex microsphere protease cleavage assay, hits give high values.
One may read the inhibition as the change of the read-out against control, counted positive when it falls. As to `O=C1CC2(CCCC2)CC(=O)N1CCCCN1CCN(c2ncccn2)CC1`, the inhibition is 6.7% (inactive).

As to `CCC(CO)NCCNC(CC)CO` (configuration not stated), the inhibition was -0.2% (inactive).

On to `Cn1c(=O)c2c(ncn2CC(O)CO)n(C)c1=O` (configuration not stated), for which the inhibition is 2% (inactive).

On to `COc1cc(CNc2ccc(C)c(C)c2)cc(OC)c1OC`, for which the inhibition is -8.9% (inactive).

Regarding `COc1ccc(S(=O)(=O)N2CCN(C(=O)COc3ccc4c(C)cc(=O)oc4c3)CC2)cc1`, the inhibition is -0.8% (inactive).

On to `CC(C(=O)O)c1cccc(C(=O)c2ccccc2)c1` (configuration not stated), for which the inhibition was 5.8% (inactive).

`O=C1c2ccccc2C(=O)C1c1ccccc1`: the inhibition is 9.8% (inactive).

In the case of `Nc1nc2c(ncn2COCCO)c(=O)[nH]1`, the inhibition is 0.4% (inactive).

`CCN(CC)CCNC(=O)c1ccc(N)cc1`: the inhibition was 2.4% (inactive).

Consider `O=C(OCC1OC2OC3(CCCCC3)OC2C2OC3(CCCCC3)OC12)c1ccccc1` (configuration not stated), for which the inhibition was -2.2% (inactive).

As to `Nc1nc(Cl)nc2c1ncn2[C@H]1C[C@H](O)[C@@H](CO)O1`, the inhibition is -19.4% (inactive).

Take `Nc1nc2c(nc(SCc3ccccc3Br)n2C2OC(CO)C(O)C2O)c(=O)[nH]1` (configuration not stated): the inhibition was -1.1% (inactive).

For the molecule `COc1ccc(C(=O)NCCC2=CCCCC2)cc1[N+](=O)[O-]`, the inhibition is -4.6% (inactive).

For the molecule `CC[C@H](C)C(=O)O[C@H]1C[C@@H](C)C=C2C=C[C@H](C)[C@H](CC[C@@H]3C[C@@H](O)CC(=O)O3)[C@H]21`, the inhibition was 10.4% (inactive).

In the case of `C[C@H](CS)C(=O)N1CCC[C@H]1C(=O)O`, the inhibition was -1.8% (inactive).

Consider `O=c1c2[nH]c3ccccc3c2ncn1CCC1=CCCCC1`, for which the inhibition is -3.1% (inactive).

As for `Cc1cnc(NC(=O)C2=C(O)c3ccccc3S(=O)(=O)N2C)s1`, the inhibition is 1.4% (inactive).

Regarding `CC(C)OC(=O)C(C)(C)Oc1ccc(C(=O)c2ccc(Cl)cc2)cc1`, the inhibition was -0.7% (inactive).

Take `Cc1nnc(SCC2=C(C(=O)O)N3C(=O)[C@@H](NC(=O)Cn4cnnn4)[C@H]3SC2)s1`: the inhibition was 0.6% (inactive).

`CS(=O)c1ccccc1O` (configuration not stated): the inhibition is -9.2% (inactive).

Take `CN1CCc2cccc3c2[C@@H]1Cc1ccc(O)c(O)c1-3`: the inhibition is -53.3% (inactive).

On to `NCCCC(=O)O`, for which the inhibition was 0.3% (inactive).
